Most compounds without a hit are left out; they make up all but 1.2% or so of the library.
RPL19A TOR yeast = alters RPL19A-GFP fluorescence in TOR pathway yeast screen; S. cerevisiae RPL19A-GFP strain, flow cytometry, 3 h; hits give low values; percent response vs DMSO, % at 10 µM; 330,000 compounds, 0.3% hits; AID 2025;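 active = percent response vs DMSO below 50%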;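 note: median channel GFP fluorescence of the barcoded RPL19A-GFP strain; lower means less RPL19A-GFP as with rapamycin TOR inhibition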
MEP2-GFP yeast = modulators of TOR pathway MEP2-GFP in S. cerevisiae. S. cerevisiae MEP2-GFP strain, flow cytometry GFP, 3 h; 100% = DMSO control level. GFP response vs DMSO, % at 10 µM. 330,000 compounds, 0.51% hits;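 active = GFP response versus DMSO above a set limit, roughly screen mean plus 3 SD, cut at about 180% in these data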;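 note: median GFP fluorescence of the barcode-gated MEP2-GFP cells per well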
Pemphigus Ab inh = blocks pemphigus antibody binding to human desmoglein-3 | DSG3-coupled beads, scFv-anti-DSG3-GFP binding, flow cytometry; hits give low values | binding (percent of control), % at 10 µM | AID 588358 | 310,000 compounds, 0.48% hits;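 active = binding more than 3 SD below its plate's average and above zero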;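 note: hits lower antibody fragment binding to DSG3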
Target sequence (P32926 whole entry, looked up, the tested form may be a part): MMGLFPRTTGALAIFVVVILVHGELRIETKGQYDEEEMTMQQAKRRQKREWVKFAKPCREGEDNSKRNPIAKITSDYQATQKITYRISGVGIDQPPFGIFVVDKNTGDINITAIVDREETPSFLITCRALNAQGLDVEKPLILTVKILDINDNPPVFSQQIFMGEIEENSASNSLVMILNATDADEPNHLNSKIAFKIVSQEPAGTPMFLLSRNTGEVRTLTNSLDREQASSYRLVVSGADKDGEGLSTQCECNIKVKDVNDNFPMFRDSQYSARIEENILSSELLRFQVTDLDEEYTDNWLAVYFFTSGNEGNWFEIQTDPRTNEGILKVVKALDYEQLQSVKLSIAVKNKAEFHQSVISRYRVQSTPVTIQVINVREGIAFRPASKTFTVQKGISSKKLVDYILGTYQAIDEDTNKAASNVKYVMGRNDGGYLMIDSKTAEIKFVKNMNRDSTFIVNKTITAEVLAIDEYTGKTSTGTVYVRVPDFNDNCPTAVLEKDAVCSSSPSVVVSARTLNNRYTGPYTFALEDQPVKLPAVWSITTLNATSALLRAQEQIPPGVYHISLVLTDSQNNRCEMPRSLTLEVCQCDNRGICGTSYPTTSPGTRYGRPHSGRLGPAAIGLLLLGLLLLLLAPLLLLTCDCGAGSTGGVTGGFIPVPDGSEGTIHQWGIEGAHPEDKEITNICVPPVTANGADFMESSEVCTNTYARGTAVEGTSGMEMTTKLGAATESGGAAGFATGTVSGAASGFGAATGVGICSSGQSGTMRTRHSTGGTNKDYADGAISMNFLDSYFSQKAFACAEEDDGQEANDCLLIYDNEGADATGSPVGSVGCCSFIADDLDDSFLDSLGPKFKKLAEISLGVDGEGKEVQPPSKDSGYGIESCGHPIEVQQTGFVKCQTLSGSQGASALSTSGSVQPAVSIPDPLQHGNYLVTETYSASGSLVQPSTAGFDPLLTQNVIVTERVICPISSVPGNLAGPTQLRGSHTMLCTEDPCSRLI
AGP1 TOR yeast = yeast TOR pathway AGP1-GFP modulation; S. cerevisiae AGP1-GFP multiplex flow cytometry, 3 h; GFP as percent of DMSO wells; GFP response vs DMSO, % at 10 µM; 320,000 compounds, 0.02% hits; AID 2066;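 active = GFP response relative to DMSO above a set limit, near screen average plus 3 SD, cut at about 150% in these data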;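 note: median GFP channel fluorescence of the gated AGP1 strain per well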
LAP4-GFP MLPCN = alters LAP4-GFP fluorescence in TOR pathway yeast screen. S. cerevisiae LAP4-GFP multiplex, flow cytometry GFP, 3 h; median GFP as percent of DMSO wells. GFP response vs DMSO, % at 10 µM. 320,000 compounds, 0.34% hits;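 active = GFP response vs DMSO above a set limit, about the screen mean plus 3 SD, cut at about 150% in these data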
CIT2 TOR yeast = modulators of TOR pathway CIT2-GFP in S. cerevisiae; S. cerevisiae CIT2-GFP strain, flow cytometry, 3 h; 100 means same as DMSO wells; GFP response vs DMSO, % at 10 µM; 320,000 compounds, 0.065% hits;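 active = GFP response relative to DMSO above a set limit, near the screen mean plus 3 SD, cut at about 150% in these data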;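 note: ratio of well median GFP fluorescence to mean of DMSO wells on the plate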
LAP4 cherry2 = second confirmation of modulators of TOR reporter LAP4-GFP in yeast; shares compounds with LAP4-GFP MLPCN; S. cerevisiae LAP4-GFP strain, flow cytometry GFP, 3 h; GFP response vs DMSO, % at 10 µM; 590 compounds, 20% hits;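 active = GFP signal as percent of the solvent control above about 150%, meaning raised reporter expression, limit read from the data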
MEP2 cherry2 = second confirmation of modulators of TOR reporter MEP2-GFP in yeast | shares compounds with LAP4-GFP MLPCN | S. cerevisiae MEP2-GFP strain, flow cytometry GFP, 3 h | GFP response vs DMSO, % at 10 µM | 590 compounds, 10% hits;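 active = GFP signal above 150% of the solvent control wells, that is a rise of more than half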;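 note: median channel GFP fluorescence of all gated yeast cells per well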
RPL19A GFP CP2 = yeast RPL19A-GFP TOR reporter modulation, second cherry pick; 590 compounds, 3% hits; S. cerevisiae RPL19A-GFP strain, flow cytometry GFP, 3 h; hits give low values; 100% means same as DMSO wells; shares compounds with LAP4-GFP MLPCN; GFP response vs DMSO, % at 10 µM;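 active = under 65% GFP response relative to DMSO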;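 note: median GFP channel fluorescence per well over the all cells gate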
CIT2-GFP pick2 = second confirmation of modulators of TOR reporter CIT2-GFP in yeast; AID 2624; S. cerevisiae CIT2-GFP strain, flow cytometry GFP, 3 h; DMSO control wells read 100%; 590 compounds, 8% hits; shares compounds with LAP4-GFP MLPCN; GFP response vs DMSO, % at 10 µM;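 active = GFP response vs DMSO above about 150%, limit read from the data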;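 note: median green fluorescence per well over all gated yeast cells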
AGP1 GFP CP2 = second confirmation of modulators of TOR reporter AGP1-GFP in yeast | 590 tested, under 10 active | shares compounds with LAP4-GFP MLPCN | percent response vs DMSO, % at 10 µM | S. cerevisiae AGP1-GFP strain, flow cytometry GFP, 3 h | AID 2643;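 active = over 150 percent of DMSO response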;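 note: median GFP channel fluorescence over all cells without mother daughter split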
s288c autofluor = compound is autofluorescent in yeast s288c cells; fluorescence change (kMESF span) at 33 µM; AID 2757; S. cerevisiae s288c, 520 nm autofluorescence, flow cytometry, 3 h; hits give high values; zero means same as solvent-only cells; 610 tested, under 10 active; shares compounds with LAP4-GFP MLPCN;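 active = fluorescence span over the dose series, or activity score, above about 33, limit read from the data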
Yeast autofl DR = counter-screen for autofluorescence of TOR hits in yeast s288c. shares compounds with LAP4-GFP MLPCN. S. cerevisiae s288c parental, compound autofluorescence, flow cytometry, 3 h. fluorescence change (span) at 33 µM. 110 tested, under 10 active;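 active = fluorescence change span, or the activity score built from it, above 25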
TORC1 bypass = compounds blocking wildtype yeast growth but not TORC1 bypass cells; shares compounds with LAP4-GFP MLPCN; S. cerevisiae BY4741 spot growth rating, 48-72 h; hits give low values; growth rating (0-3) at 30 µM; 120 tested, under 10 active;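 active = growth rating at most 1 for wild type yeast while the TORC1 bypass strain still grows fully, rated 3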
Of the large screens only hits and unclear results are named; the others gave an inactive call (follow-up assays come after a bar, where shown).

N#C/C(=C\c1ccccn1)c1nc2ccccc2s1	MEP2-GFP yeast 752.5, AGP1 TOR yeast 166.2, LAP4-GFP MLPCN 634.2 (no result: CIT2 TOR yeast) | s288c autofluor 32.9
O=c1cc(CSc2ccc(Cl)cc2)nc(-c2ccccn2)[nH]1	LAP4-GFP MLPCN 211.2 | LAP4 cherry2 263.5 | MEP2 cherry2 169.4 | RPL19A GFP CP2 inactive | CIT2-GFP pick2 inactive | AGP1 GFP CP2 inactive | s288c autofluor inactive | Yeast autofl DR inactive | TORC1 bypass inactive
COc1ccc(-c2cc(C)no2)cc1S(=O)(=O)N1CCCN(Cc2ccc(F)cc2)C1	none | LAP4 cherry2 inactive | MEP2 cherry2 inactive | RPL19A GFP CP2 inactive | CIT2-GFP pick2 inactive | AGP1 GFP CP2 inactive
Fc1ccc(C2CC(c3ccco3)=NN2c2ccccc2)cc1 (configuration not stated)	none (no result: Pemphigus Ab inh)
CCC1(c2ccccc2)ON(c2c(Br)cccc2Br)C1=O (configuration not stated)	none | LAP4 cherry2 inactive | MEP2 cherry2 inactive | RPL19A GFP CP2 inactive | CIT2-GFP pick2 inactive | AGP1 GFP CP2 inactive | s288c autofluor inactive
COc1ccc(-c2cc(=O)c3c(OC)c(OC)c(OC)c(OC)c3o2)cc1OC	LAP4-GFP MLPCN 234 | LAP4 cherry2 inactive | MEP2 cherry2 inactive | RPL19A GFP CP2 inactive | CIT2-GFP pick2 inactive | AGP1 GFP CP2 inactive
Cc1ccc(OCc2cc(C(=O)NC3CCOC3)no2)cc1C (configuration not stated)	none
CCNc1c([N+](=O)[O-])c(=O)n(CC)c2ccccc12	none
COc1ccc(N2CCN(C(=O)c3ccc(Br)cc3)CC2)c([N+](=O)[O-])c1	LAP4-GFP MLPCN 199 (no result: Pemphigus Ab inh) | s288c autofluor inactive
O=c1oc(/C=C/c2ccc([N+](=O)[O-])s2)nc2ccccc12	MEP2-GFP yeast 185, LAP4-GFP MLPCN 154, CIT2 TOR yeast 161 | s288c autofluor inactive
O=C(C#Cc1ccccc1)c1ccco1	LAP4-GFP MLPCN 153 | LAP4 cherry2 156 | MEP2 cherry2 165 | RPL19A GFP CP2 inactive | CIT2-GFP pick2 inactive | AGP1 GFP CP2 inactive | s288c autofluor inactive
COc1ccc(-c2noc(N3CCC(C(=O)Nc4cccc(OC)c4)CC3)n2)cc1	none
Nc1ccccc1C#Cc1ccc([N+](=O)[O-])cc1	none
CC(=O)C[C@@H](O)CC(=O)[C@@H]1OC(=O)[C@@H](C)C/C=C\Cc2ccccc21	none
Cc1ccc(NC(=O)CCc2ccccc2)cc1S(=O)(=O)N1CCOCC1	LAP4-GFP MLPCN 151 | LAP4 cherry2 inactive | MEP2 cherry2 inactive | RPL19A GFP CP2 inactive | CIT2-GFP pick2 inactive | AGP1 GFP CP2 inactive | s288c autofluor inactive
CNc1nc(N)c([N+](=O)[O-])c(NCc2ccco2)n1	none (no result: RPL19A TOR yeast, MEP2-GFP yeast, Pemphigus Ab inh, AGP1 TOR yeast, LAP4-GFP MLPCN, CIT2 TOR yeast) | Yeast autofl DR inactive | TORC1 bypass inactive
Cc1ccc(C(=O)O/N=C(\N)Cc2cccs2)c(Cl)c1	LAP4-GFP MLPCN 232 | s288c autofluor inactive
CS(=O)(=O)N1N=C(c2ccccc2)CC1c1ccc2c(c1)OCO2 (configuration not stated)	MEP2-GFP yeast 305, LAP4-GFP MLPCN 243, CIT2 TOR yeast 243 (no result: Pemphigus Ab inh) | s288c autofluor 83
CCOC(=O)C(Cc1ccnc2ccccc12)=NO	none (no result: RPL19A TOR yeast, MEP2-GFP yeast, AGP1 TOR yeast, LAP4-GFP MLPCN, CIT2 TOR yeast)
O=C(Nc1nccs1)c1ccc(COc2c(F)c(F)cc(F)c2F)o1	none
COc1cccc2cc(-c3nc4ccccc4o3)c(=O)oc12	none | LAP4 cherry2 inactive | MEP2 cherry2 inactive | RPL19A GFP CP2 60 | CIT2-GFP pick2 inactive | AGP1 GFP CP2 inactive | s288c autofluor inactive
O=C(O)C(c1ccccc1)N1C(=O)/C(=C/c2cccs2)SC1=S (configuration not stated)	none
COc1cc(/C=C2\C(=O)N(CCC#N)N=C2C)c(Br)cc1OC(C)C	LAP4-GFP MLPCN 192 | s288c autofluor inactive
CC1=CC(=O)c2c(O)ccc(O)c2C1=O	LAP4-GFP MLPCN 195.1 (no result: Pemphigus Ab inh) | LAP4 cherry2 196.2 | MEP2 cherry2 276.2 | RPL19A GFP CP2 inactive | CIT2-GFP pick2 inactive | AGP1 GFP CP2 inactive
CS(=O)(=O)Nc1cccc(C2=NN(S(C)(=O)=O)C(c3ccc4c(c3)OCO4)C2)c1 (configuration not stated)	none
COc1ccc(OC)c(S(=O)(=O)NCC(=O)NC2CCCc3ccccc32)c1 (configuration not stated)	none (no result: RPL19A TOR yeast, MEP2-GFP yeast, AGP1 TOR yeast, LAP4-GFP MLPCN, CIT2 TOR yeast)
COC(=O)N/N=C/c1ccc(OS(=O)(=O)c2ccc(C)cc2)c(OC)c1	none
CC[C@@]1(C(=O)OC)N[C@H](CN(C)C(=O)C2CCCCC2)[C@@H]2C(=O)N(Cc3ccccc3)C(=O)[C@@H]21	none
CC(=O)Nc1c2c(nn1-c1ccccc1)CS(=O)C2 (configuration not stated)	none
CCCCn1c(N)c(N(CCOC)C(=O)c2ccc3c(c2)C(=O)N(c2cc(C)ccc2C)C3=O)c(=O)[nH]c1=O	none
Cc1ccccc1N1CCN(CCC(=O)Nc2ccc(F)cc2)CC1	none

Screening results from PubChem BioAssay.
